Values joined by “and” are separate entries in the source; they are usually repeats but may differ in a detail not shown here. Identical values can stand only once. In all, about 5,600 compounds went through this assay and about 150 (2.7%) showed an effect of 50% or more. This is one part of a sample in which strong results are shown more often than they occur.
Assays:
[1] = molecular target: T1, Protein deacetylase HDAC6 (Homo sapiens) (UniProt Q9UBN7); conditions: at 10 µM
T1 sequence (whole entry): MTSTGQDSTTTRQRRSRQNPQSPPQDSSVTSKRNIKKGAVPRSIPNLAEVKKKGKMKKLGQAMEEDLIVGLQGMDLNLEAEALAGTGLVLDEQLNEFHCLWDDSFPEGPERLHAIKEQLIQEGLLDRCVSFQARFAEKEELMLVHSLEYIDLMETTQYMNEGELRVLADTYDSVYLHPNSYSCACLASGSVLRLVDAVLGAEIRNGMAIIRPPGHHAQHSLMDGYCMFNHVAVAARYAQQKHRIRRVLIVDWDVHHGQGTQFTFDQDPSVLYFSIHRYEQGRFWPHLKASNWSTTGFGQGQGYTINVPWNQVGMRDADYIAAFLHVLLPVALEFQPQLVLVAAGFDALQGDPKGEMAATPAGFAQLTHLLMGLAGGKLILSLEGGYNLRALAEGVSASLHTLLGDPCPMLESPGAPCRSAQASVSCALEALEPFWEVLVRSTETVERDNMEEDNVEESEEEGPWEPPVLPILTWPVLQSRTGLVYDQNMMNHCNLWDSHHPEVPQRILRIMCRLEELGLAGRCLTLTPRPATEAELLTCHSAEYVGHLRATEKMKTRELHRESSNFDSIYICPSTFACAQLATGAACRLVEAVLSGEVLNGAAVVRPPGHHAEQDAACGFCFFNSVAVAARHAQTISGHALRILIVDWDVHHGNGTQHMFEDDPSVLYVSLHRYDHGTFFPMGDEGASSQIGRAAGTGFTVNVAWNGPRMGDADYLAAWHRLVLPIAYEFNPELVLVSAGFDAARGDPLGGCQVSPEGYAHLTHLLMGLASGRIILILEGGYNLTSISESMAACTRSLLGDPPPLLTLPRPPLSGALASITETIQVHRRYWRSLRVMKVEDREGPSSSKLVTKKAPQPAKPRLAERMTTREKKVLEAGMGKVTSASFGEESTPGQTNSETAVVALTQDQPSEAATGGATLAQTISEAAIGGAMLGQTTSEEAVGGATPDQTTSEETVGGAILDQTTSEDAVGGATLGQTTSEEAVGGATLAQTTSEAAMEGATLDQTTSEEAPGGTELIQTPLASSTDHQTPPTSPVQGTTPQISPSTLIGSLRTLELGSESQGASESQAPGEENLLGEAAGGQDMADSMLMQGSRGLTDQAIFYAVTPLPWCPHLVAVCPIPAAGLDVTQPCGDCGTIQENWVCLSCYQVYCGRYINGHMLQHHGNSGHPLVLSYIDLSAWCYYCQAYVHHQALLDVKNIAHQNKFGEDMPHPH

[2] = molecular target: Protein deacetylase HDAC6 (Homo sapiens) (UniProt Q9UBN7); conditions: at 10 µM; remark: listed apart in the source

Oc1cc(O)cc(O)c1
inhibition [1]: 2.03%

Cc1cc(N2CCOCC2)ccc1Nc1nc(NC2CCCCC2)c2nc[nH]c2n1
inhibition [1]: -0.21%

N#CCC1(n2cc(-c3ncnc4[nH]ccc34)cn2)CN(C2CCN(C(=O)c3ccnc(C(F)(F)F)c3F)CC2)C1
inhibition [1]: -4.32%

CCCOCCn1c(=O)c(N2CCN(CCO)CC2)nc2cnc(-c3ccc(OC)nc3)cc21
inhibition [1]: 2%

CSC1SC[C@H]2C(=O)N(C)[C@@H](C(C)C)C(=O)OC[C@@H](NC(=O)c3cnc4ccccc4n3)C(=O)N[C@@H](C)C(=O)N(C)[C@@H]1C(=O)N(C)[C@@H](C(C)C)C(=O)OC[C@@H](NC(=O)c1cnc3ccccc3n1)C(=O)N[C@@H](C)C(=O)N2C (stereo not given in full)
inhibition [1]: -2.22%

O=C1NC(=O)/C(=C/c2cccc(C(F)(F)F)c2)S1
inhibition [1]: 8.21%

O=C(/C=C/c1ccc(O)c(O)c1)OCCc1ccccc1
inhibition [1]: 13.8%

Cc1ccc(-c2ncn(-c3ccc(Nc4nccc(-c5cccc(N6CCOCC6)c5)n4)cc3)n2)cn1
inhibition [1]: 14.5%

CC(C(=O)O)c1ccc(N2Cc3ccccc3C2=O)cc1 (stereo not given)
inhibition [1]: 82.1%

CCc1c(C(=O)Nc2cc(S(=O)(=O)N(CC)CC)ccc2O)[nH]c(C)c1C(C)=O
inhibition [1]: -2.94%

O=C(NCCO)c1cc(C(=O)NCCO)cc(C(=O)NCCO)c1
inhibition [1]: -2.63%

Cc1nccc2[nH]c(=O)ccc12
inhibition [1]: -0.8%

COc1ccc(-n2c(SCc3nc(-c4ccc(C)cc4)no3)nnc2-c2ccncc2)cc1
inhibition [1]: -7.03%

CC(C)c1ccc(-c2cc(=O)c3ccccc3o2)cc1
inhibition [1]: 77.3%

c1ccc(NCc2ccc(CNc3ccccn3)cc2)nc1
inhibition [1]: 91.6%

O=C(COc1ccc(Cl)cc1)N1CCN(Cc2ccc3c(c2)OCO3)CC1
inhibition [1]: -0.58%

CCOc1ccc(NC(=S)N2CCC(C(O)(c3ccccc3)c3ccccc3)CC2)cc1
inhibition [1]: -1.16%

COc1cc(C(=O)N(CCC2CCCN2C)C/C(C)=C/c2ccccc2F)cc(OC)c1OC (stereo not given)
inhibition [1]: -2.86%

Oc1cccc(O)c1
inhibition [1]: 5.02%

CC(=O)Nc1ccc(CC(=O)O)cc1
inhibition [1]: -5.64%

CC(=O)C1=C(O)C=C2Oc3c(C(C)=O)c(O)c(C)c(O)c3[C@@]2(C)C1=O
inhibition [1]: -7.8%

c1ccc(Cn2c(N3CCNCC3)nc3ccccc32)cc1
inhibition [1]: -7.7%

O=c1cc(-c2ccccc2)oc2cc(O)c(O)c(O)c12
inhibition [1]: 75.1%

CC(C)[C@@H](N)C(=O)O
inhibition [1]: 1.7%

CC(C)NCC(O)COc1ccc(CC(N)=O)cc1 (stereo not given)
inhibition [1]: 8.69% and 11.7%

CCCCc1nc(-c2ccc(OCCCN(CC)CC)cc2)cn1-c1ccc(Oc2ccc(Cl)cc2)cc1
inhibition [1]: 9.56%

Cc1cc(O)c2c(=O)c3c(O)cc(O)c4c5c(O)cc(O)c6c(=O)c7c(O)cc(C)c8c1c2c(c34)c(c78)c65
inhibition [1]: 22.2%

OXALIPLATIN, CHEMBL414804
inhibition [2]: -4.35%

COc1ccc(C(=O)c2ccccc2O)c(O)c1
inhibition [1]: 6.28%

Cc1cc2ncc(C(=O)NCC(C)(C)NCC(=O)N3CCC[C@H]3C#N)cn2n1
inhibition [1]: 2.17%

C=CC(=O)O
inhibition [1]: 0.87%

CC(C)C(=O)c1ccc(O)c(O)c1
inhibition [1]: 0.03%

CCOC(=O)c1ccc(N2NC(=O)/C(=C/c3ccc([N+](=O)[O-])o3)C2=O)cc1
inhibition [1]: 3.77%

O=C(c1ccc2nccnc2c1)N1CCCCC1
inhibition [1]: -1.26%

CC(C)Oc1ccc2c(=O)c(-c3ccccc3)coc2c1
inhibition [1]: -8.43%

Cn1cc(/C=C2/C(=O)Nc3cccnc32)c2ccccc21
inhibition [1]: 66.2%

CC[C@@H]1C[C@H](N(Cc2cc(C(F)(F)F)cc(C(F)(F)F)c2)C(C)=O)c2cc(C(F)(F)F)ccc2N1C(=O)OC(C)C
inhibition [1]: 88.1%

COc1ccc(OCC2c3cc(OC)c(OC)cc3CCN2C(=O)c2cccc(Cl)c2)cc1 (stereo not given)
inhibition [1]: -0.3%

COc1ccc(Cc2cnc(N)nc2N)cc1OC
inhibition [1]: -3.93%

C[C@H](C[C@H](N)C(=O)O)C(=O)O
inhibition [1]: 2.11%

Cc1ccc(-c2ccc(F)cc2COc2ccc(CCC(=O)O)cc2)cc1
inhibition [1]: 2.57%

CN1CCC(NC(=O)c2cc(-c3c(O)cc(O)cc3Oc3ccc([N+](=O)[O-])cc3)on2)CC1
inhibition [1]: -7.8%

COc1cc2c(NC3CCN(C)CC3)nc(N3CCCN(C)CC3)nc2cc1OCCOCCN(C)C
inhibition [1]: 4.62%

O=C(O)c1cc([N+](=O)[O-])ccc1NCCCc1ccccc1
inhibition [1]: 52.3%

COc1ccccc1C(=O)Nc1cccc(NC(=O)c2cccc(C)c2)c1
inhibition [1]: 8.47%

CCc1ccc(/C=C2/SC(=S)NC2=O)cc1
inhibition [1]: 16.7%

Cc1ccccc1/N=N/c1ccc(/N=N/c2c(O)ccc3ccccc23)c(C)c1
inhibition [1]: 0.88%

Cn1cc(-c2ccc(S(=O)(=O)n3ccc(/C=C/C(=O)Nc4ccccc4N)c3)cc2)cn1
inhibition [1]: 9.5%

COc1cccc(-c2cc(=O)c3ccccc3o2)c1N
inhibition [1]: 90%

O=C1COc2c(CCNCCN(C(=O)CCNCCc3ccc(Cl)c(Cl)c3)C3CCCCC3)ccc(O)c2N1
inhibition [1]: 3.6%

CN1CCc2c(c3ccccc3n2Cc2ccc(C(=O)NO)cc2)C1
inhibition [1]: 97%

O=c1oc2cc(O)ccc2s1
inhibition [1]: -3.98%

CO[C@H]1CC[C@@H](C(=O)c2ccc3nc4c(cc3c2)CCCO4)CC1
inhibition [1]: 1.73%

CC(=O)Nc1ccc(C(=O)O)cc1
inhibition [1]: -3.9%

Cc1ccc(OCCSc2ncccn2)c(Br)c1
inhibition [1]: 77.5%

Source: ChEMBL document CHEMBL4808148, “HDAC6 screening dataset using tau-based substrate in an enzymatic assay yields selective inhibitors and activators” (2021)
